Screening results from PubChem BioAssay.
Most compounds without a hit are left out; they make up all but 0.9% or so of the library.
RXFP1 ag – agonists of human relaxin receptor RXFP1; HEK293T-RXFP1 cAMP TR-FRET, 30 min; response scale: percent of porcine relaxin response, buffer zero; hit rate 0.3% among 370,000; Potency, µM (titrated, usually from 57.5 µM), for the others: at the top dose activation, most hits filed as activators; AID 2676; Q9HBX9; active means well fitted activation curve with a large enough effect; inconclusive means small, poorly fitted or top-dose-only effect; further: potency means the concentration at half of the fitted maximal effect; on the % scale 0 is the no-effect control and ±100 the full control effect; nearly all actives have a fitted effect of over 60% in size
Target sequence (Q9HBX9 whole entry, looked up): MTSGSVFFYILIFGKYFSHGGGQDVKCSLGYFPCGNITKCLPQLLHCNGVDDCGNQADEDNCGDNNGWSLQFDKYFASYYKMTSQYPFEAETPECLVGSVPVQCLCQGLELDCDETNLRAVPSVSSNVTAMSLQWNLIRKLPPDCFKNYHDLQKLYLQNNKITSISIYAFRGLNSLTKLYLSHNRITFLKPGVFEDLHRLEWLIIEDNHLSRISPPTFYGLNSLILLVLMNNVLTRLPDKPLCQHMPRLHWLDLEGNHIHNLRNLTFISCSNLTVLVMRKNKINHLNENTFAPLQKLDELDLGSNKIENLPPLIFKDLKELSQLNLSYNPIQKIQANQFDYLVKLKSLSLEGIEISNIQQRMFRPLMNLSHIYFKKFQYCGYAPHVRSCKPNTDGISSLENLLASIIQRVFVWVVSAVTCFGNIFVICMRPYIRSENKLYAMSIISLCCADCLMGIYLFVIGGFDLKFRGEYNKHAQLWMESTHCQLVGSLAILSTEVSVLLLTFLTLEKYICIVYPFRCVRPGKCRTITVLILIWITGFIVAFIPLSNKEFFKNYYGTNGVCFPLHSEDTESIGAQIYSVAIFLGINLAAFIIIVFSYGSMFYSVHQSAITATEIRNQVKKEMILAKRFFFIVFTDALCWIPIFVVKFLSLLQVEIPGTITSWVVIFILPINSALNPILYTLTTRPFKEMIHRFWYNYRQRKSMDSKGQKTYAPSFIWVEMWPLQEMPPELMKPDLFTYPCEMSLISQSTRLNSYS
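cAMP rise read by TR-FRET after 30 min, 37C compound exposure (up to 58 uM) in RXFP1-transfected HEK293 cells with Ro 20174 present. EC50 from Hill-equation fits, with 29 nM porcine relaxin as 100% and buffer as basal.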
gsp antagonist – antagonizes gsp, the McCune-Albright syndrome mutation; gsp-mutant cells, cAMP HTRF, 30 min; Potency, µM (titrated, usually from 76.9 µM), without a hit: top-dose activity change, negative = inhibition, actives largely listed as inhibitors; hit rate 0.4% among 340,000; calls by dose curve; cell line not stated here;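 further: intracellular cAMP measured with PDE inhibitor Ro 20-1724 present during compound exposure; potency means the concentration at half of the fitted maximal effect; on the % scale 0 is the no-effect control and ±100 the full control effect; nearly all actives have a fitted effect of over 65% in size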
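G418-selected cells were plated in DMEM/10% FBS for 16-24 h at 37C, then treated with compounds plus the PDE inhibitor […] (300 uM solution added) for 30 min at 37C. Intracellular cAMP was measured by HTRF after 30 min lysis at room temperature.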
gsp agonist – activates gsp, the McCune-Albright syndrome mutation | gsp mutant cells, cAMP HTRF, 30 min | Potency, µM (doses to about 76.9 µM), without a hit: top-dose activation (cAMP increase), usual class: activators | hit rate 0.13% among 340,000 | AID 624287; active means well fitted activation curve with a large enough effect; inconclusive means small, poorly fitted or top-dose-only effect, or another doubt; inactive means no such curve, though single readings can be large or run the other way; cell line not stated here;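 further: phosphodiesterase inhibitor Ro 20-1724 added with compounds to block cAMP breakdown; potency means the concentration at half of the fitted maximal effect; nearly all actives have a fitted effect of over 60% in size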
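Cells stably selected in G418 were plated at 2000/well, grown 16-24 hr, then given compounds in DMSO with the PDE inhibitor […] (300 uM solution added) for 30 min at 37C; cAMP was read by HTRF.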
RXFP1 antagonist – blocks the human relaxin receptor RXFP1; AID 1259400; activity change, negative = inhibition, % at 57.5 µM; HEK293-RXFP1, relaxin-stimulated cAMP HTRF, 30 min; stronger effect = lower value; hit rate 0.59% among 350,000; Q9HBX9;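 active means activity change of -60% or lower, but not beyond a set lower limit; inconclusive means change between -60% and -40%, or beyond the set limit; inactive means change above -40%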; further: on the % scale 0 is the no-effect control and ±100 the full control effect
Starred values were filed as active, the others as inactive; ? = inconclusive; / = no result given; ! = repeats disagree; [ ] = remark or other dose.

SMILES	RXFP1 ag	gsp antagonist	gsp agonist	RXFP1 antagonist
Cc1cccc(N2CCN(c3ncnc4c3nc3n4CCCCC3)CC2C)c1 (centres undefined)	4%	/	/	-70*
Cc1ccc(OCCn2c(CNc3cccc(C)c3)nc3ccccc32)cc1	-1%	/	/	?
COc1ccc2cc(CNCCOCCOCCNCc3ccc4cc(OC)ccc4c3)ccc2c1	/	19%	3%	-89*
O=C(Nc1sc2c(c1C(=O)O)CCC2)c1ccccc1	1%	22µM*	2%	-6
CC1CCCN(S(=O)(=O)c2ccc3c(c2)c(=O)nc2ccc(Cl)cn23)C1 (centres undefined)	1%	40µM*	?	40
N[C@H](C(=O)O)c1ccc(O)cc1	/	/	/	-13
CCC1CN(C(=O)Nc2cc(C)ccc2OC)c2cc(Cl)ccc2O1 (centres undefined)	-1%	/	/	-61*
COc1ccc(OC)c(NC(=O)c2cccc(N3C(=O)C4C5C=CC(C6CC56)C4C3=O)c2)c1 (centres undefined)	2%	28µM*	-48%	-10
CCCc1ccc2oc(C(=O)NCCc3nc(C(=O)OCC)cs3)c(C)c2c1	0%	?	18%[15.4 µM]	-79*
CCOc1ccc(NC(=O)Cn2cc(C(=O)c3ccccc3)c(=O)c3cc4c(cc32)OCO4)cc1	8%	/	/	/
Cc1ccccc1C(=O)Nc1nnc(SCc2cc(=O)c3c(C)ccc(C)c3[nH]2)s1	-2%	/	/	8
CCc1ccc(CNC(=O)CCCn2nc(C)n3ccnc3c2=O)cc1	?	7%	16µM*	-6
COc1cc2c(cc1NC(=O)CN(C)Cc1ccc(OC)c(OC)c1)oc1ccccc12	1%	40µM*	5%	-7
N#CCCn1nc(-c2ccc(Br)cc2)cc1Nc1ccccc1NC(=O)C(F)(F)F	2%	32µM*	19%[15.4 µM]	-12
Cc1[nH]c(=S)c(C#N)c(C)c1C(=O)Nc1ccccc1	3%	10%	?	-6
Cc1ccc(N/C(N)=N/c2nc(C)cc(N3CCCCC3)n2)c(C)c1	0%	-14%	9%[15.4 µM]	-83*
COc1ccc(NS(=O)(=O)c2ccc3c(c2)Cc2ccccc2-3)cn1	1%	28µM*	-8%	1
CC(=O)Nc1ccc(NC(=O)CSc2ccc3nnc(-c4ccccn4)n3n2)cc1	8.9µM*	30%	?	2
CCc1cccc(C)c1NC(=O)CSc1nnc(CCCOc2ccc(Cl)cc2Cl)n1C	0%	10µM*	-8%	-12
COc1ccc(Cn2cc(C(=O)c3ccc(Cl)cc3)c(=O)c3cc4c(cc32)OCO4)cc1	-1%	/	/	-28
CCc1ccc(CNC(=O)CN2C(=O)c3cccnc3Oc3ccc(Cl)cc32)cc1	-2%	/	/	-16
CN(C)c1ccc(CNS(=O)(=O)c2ccc(-c3cc(C(F)(F)F)on3)s2)cc1	-3%	/	/	-2
Cc1ccc(N/C(N)=N/c2nc3c(c(=O)[nH]2)CCCC3)c(C)c1	1%	9%	0%	9
CCOc1ccc2nc(N(Cc3cccnc3)C(=O)c3ccc4c(c3)OCCO4)sc2c1	-1%	/	/	0
CCOC(=O)N1CCc2c(sc3c2c(=O)n(-c2ccc(Cl)cc2)c(=O)n3Cc2cccc(OC)c2)C1	-2%	/	/	7
SMILES	RXFP1 ag	gsp antagonist	gsp agonist	RXFP1 antagonist
O=C(CN1C(=O)C(=O)N(CCC2=CCCCC2)C1=O)c1c[nH]c2ccccc12	/	-19%	18%[15.4 µM]	-66*
Cc1ccc(Cl)cc1N1CCN(C(=O)C(C)n2ncn3cccc3c2=O)CC1 (centres undefined)	28µM*!	-16%	-1%	-1
Cc1cc(C)cc(NC(=O)COC(=O)c2n[nH]c3ccccc23)c1	1%	10µM*	-25%[15.4 µM]	-25
CCOC(=O)C/C(C)=N\Nc1nc(-c2ccccc2)cs1	-2%	8.9µM*	7%[15.4 µM]	-19
CC(=O)c1cccc(Nc2nn(-c3ccc(OC(F)(F)F)cc3)nc2C(C)=O)c1	1%	/	/	-15
O=C(NC(=S)N1CCN(c2ccc(Cl)cc2[N+](=O)[O-])CC1)c1ccco1	-1%	-7%	13%[15.4 µM]	-21
CN(C)c1ccc(/C=N/n2c(-c3ccccc3Br)n[nH]c2=S)cc1	2%	?	5%	-94*
Cc1ccc(-n2ncc3c(Nc4cccc(C(F)(F)F)c4)ncnc32)cc1C	9%	/	/	3
Cc1sc2ncn(CC(=O)Nc3ccc(C(C)C)cc3)c(=O)c2c1S(=O)(=O)N1CCN(c2ncccn2)CC1	25µM*	/	/	/
COc1ccc(N2CCN(C(=O)CCCCCn3c(=S)[nH]c4cc5c(cc4c3=O)OCO5)CC2)cc1	?	3%	11%	?
CCCc1ccc(OCC(=O)N2CCN(C(=O)COc3ccc(CCC)cc3OC)CC2)c(OC)c1	/	/	/	-9
CN(C)C(=S)SC(=S)N(C)C	/	/	/	-7
CCN1CCN(c2ccc(S(=O)(=O)N3CCOCC3)cc2NC(=O)c2cccc([N+](=O)[O-])c2)CC1	/	9%	25µM*	-4
O=C(Nc1ccccc1)Nc1cccc(C(F)(F)F)c1	-1%	-7%	17%[15.4 µM]	1
CCC[C@H]1CC(=O)C=C(c2ccc(OC)cc2)ON1C(=O)OC(C)(C)C	/	-7%	/	/
O=c1[nH]c2sc3c(c2c2nncn12)CCCC3	0%	35µM*	0%	4
Cc1ccc(S(=O)(=O)NCCC(=O)N2CCN(S(=O)(=O)c3cccc(F)c3)CC2)cc1C	0%	-20%	18%[15.4 µM]	-67*
O=C(O)/C=C\C(=O)Nc1ccc(Oc2ccccc2)cc1	1%	-4%	?	9
COc1ccc(-c2cc3nc(C)c(CCC(=O)Nc4ccccc4C(C)=O)c(C)n3n2)c(OC)c1	6%	/	/	/
CCOC(=O)c1c(CN2CCN(C)CC2)n(-c2ccccc2)c2cc(Br)c(O)cc12	-3%	-21%	19%	-17
Cn1c(=O)c([N+](=O)[O-])c(NCCCn2ccnc2)c2ccccc21	16%	13%	8%[15.4 µM]	-2
CCn1c2ccccc2c2cc(/C=N/NC(=O)c3cc(O)cc(O)c3)ccc21	4%	?	-3%[15.4 µM]	-83*
CCOC(=O)Cc1csc(Nc2ccc(Cl)cc2)n1	2%	-13%	-13%	6
COc1ccc(C(=O)/C=C2/C(=O)Nc3ccccc32)cc1	-4%	-6%	?	-39
O=C(CO)[C@@H](O)[C@H](O)[C@@H](O)CO	/	/	/	-3
SMILES	RXFP1 ag	gsp antagonist	gsp agonist	RXFP1 antagonist
COc1ccc(/C=C2\SC(=S)N(NS(=O)(=O)c3ccc(C)cc3)C2=O)c(OC)c1	3%	50µM*	10%[15.4 µM]	-33
O=C(Nc1ccc(Cl)cc1)C1CCC(CNS(=O)(=O)c2ccc(Br)s2)CC1 (centres undefined)	2%	/	/	-26
Cc1ccc(C)c(NS(=O)(=O)c2ccc3c4c(cccc24)C(=O)N3)c1	0%	/	/	-79*
CC(C)n1ncc2c(C(=O)NCC(=O)Nc3ccccc3Br)cc(C3CC3)nc21	-3%	-16%	27%	-88*
COc1ccc(OC)c(-c2csc(NC(=O)C3COc4ccccc4O3)n2)c1 (centres undefined)	-1%	-14%	-14%	2
CCOc1c(Cl)cc(CNc2ccc(S(N)(=O)=O)cc2)cc1OC	2%	9%	16%	15
O=C(COc1ccc([N+](=O)[O-])cc1)N(Cc1ccccc1)Cc1ccccc1	1%	-19%	-46%	/
CC(C)N1C(=O)S/C(=C/c2ccc3c(c2)n(C)c(=O)n3C)C1=O	8%	5%	?	1
